Assay results reported in PubChem BioAssay AID588852 (The Scripps Research Institute Molecular Screening Center, 2011).
Screen size: about 360,000 compounds; about 4,600 (1.3%) were called active. This excerpt belongs to a sample that is enriched for actives. A number with no mark means an inactive call.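 Rule for the calls: active = percent inhibition above its own plate's cutoff, namely the mean of that plate's compound wells plus 3 SD; inactive = the rest.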

These compounds were tested against Muscarinic acetylcholine receptor M1 (Homo sapiens) (UniProt P11229) (assay: human M1 muscarinic receptor antagonists, primary screen, CHO-K1 cells, Fluo-8 calcium fluorescence, 1536-well (AID 588852;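 note: peak over basal fluorescence ratio during 140 s after agonist addition; 0% = ACh EC80 plus DMSO and 100% = DMSO alone without agonist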)). Conditions: CHO-K1 hM1, Fluo-8 calcium fluorescence, ACh EC80 antagonist; at 3 µM; active compounds read high.
Chain of Muscarinic acetylcholine receptor M1 (Homo sapiens) (P11229 whole entry, looked up): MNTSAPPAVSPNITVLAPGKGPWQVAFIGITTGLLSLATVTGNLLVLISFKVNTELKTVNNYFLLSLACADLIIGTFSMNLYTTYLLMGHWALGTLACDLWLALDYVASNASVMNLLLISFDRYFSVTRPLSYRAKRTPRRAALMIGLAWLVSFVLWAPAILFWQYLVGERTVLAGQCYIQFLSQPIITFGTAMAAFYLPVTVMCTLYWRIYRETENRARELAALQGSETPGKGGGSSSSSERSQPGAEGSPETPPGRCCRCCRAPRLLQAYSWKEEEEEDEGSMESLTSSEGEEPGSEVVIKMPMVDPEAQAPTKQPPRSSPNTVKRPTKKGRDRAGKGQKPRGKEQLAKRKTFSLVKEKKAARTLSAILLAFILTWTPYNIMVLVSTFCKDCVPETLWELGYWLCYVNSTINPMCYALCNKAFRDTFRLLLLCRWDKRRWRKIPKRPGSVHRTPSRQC

Row | Compound | inhibition
1 | Cc1ccc(S(=O)(=O)Nc2ccc3ncccc3c2)cc1 | 28.8% (active)
2 | COc1ccccc1CN1CCN(C(c2ccccc2)c2ccccc2)CC1 | 63.6% (active)
3 | CCCCOc1ccc(CON(C(C)=O)C(C)=O)cc1Cl | 6.46%
4 | CSCCC(NC(=O)c1ccccc1)C(=O)N1CCCCCCC1 (stereo unspecified) | -10.3%
5 | COc1cccc(NC(=O)Nc2nnc(N3CCCCC3C)s2)c1 (stereo unspecified) | -9.08%
6 | COc1ccc2cc(C(=O)NCC3CCCO3)[nH]c2c1 (stereo unspecified) | -11.4%
7 | O=C(c1ccc(-n2cnnn2)cc1)N1CCN(C(c2ccccc2)c2ccccc2)CC1 | 78.5% (active)
8 | Cc1nn(-c2ccccc2)nc1C(=O)OCC(=O)N1CCCCC1C (stereo unspecified) | 3.01%
9 | COc1ccc(C(=O)Oc2ccc(-c3nnco3)cc2)cc1S(=O)(=O)N1CCOCC1 | 0.6%
10 | Cc1ccc(C(=O)NC(C)C(c2cccs2)N2CCOCC2)cc1C (stereo unspecified) | -6.99%
11 | CC(=O)n1cc([C@@H]2C=C(C(=O)N3CCN(Cc4ccc5c(c4)OCO5)CC3)O[C@H](OCc3ccc(CO)cc3)C2)c2ccccc21 | 15.6%
12 | Cc1nc(COc2cc3oc(=O)cc(C)c3cc2Cl)cs1 | -7.17%
13 | CS(=O)(=O)c1ccccc1C(=O)Nc1ccc2sccc2c1 | -10.3%
14 | COCCNc1nc(Nc2ccccc2Cl)c2sc(-c3ccccc3)cc2n1 | -5.82%
15 | CN(Cc1ccccc1F)c1cc2c(c3c1ccn3C)C1CCC2O1 (stereo unspecified) | -40.5%
16 | Cc1ccc(SCC(=O)N2CCN(c3ccc(F)cc3)CC2)cc1 | 1.11%
17 | COC(=O)c1ccc(NC(=O)CSc2nnc(C3CC3)n2C)cc1 | -9.89%
18 | CC(C)C(c1nnnn1C(C)(C)C)N1CCN(Cc2cccnc2)CC1 (stereo unspecified) | -13.5%
19 | CC12C(=O)N(n3cnnc3)C(=O)C1C1C=CC2C1 (stereo unspecified) | 2.29%
20 | COc1ccc(NC(=O)C2(C)Cc3c(-c4cccc(NC(C)=O)c4)ccnc3O2)cc1 (stereo unspecified) | -7.09%
21 | COc1ccc(NC(=O)c2cccc(Cl)c2)c[n+]1[O-] | -8.94%
22 | CCCC1=Nc2cc(C(=O)NCCN3CCCC3)ccc2Sc2ccccc21 | 44% (active)
23 | O=C(CSc1nc2ccccc2o1)N1c2ccccc2Sc2ccc(Cl)cc21 | -3.61%

Row | Compound | inhibition
24 | CCOC(=O)C1=CCC(c2ccc(F)cc2)N(S(=O)(=O)c2ccc(C)cc2)C1 (stereo unspecified) | 34% (active)
25 | Cc1ccc(S(=O)(=O)N2CCN(Cc3cccc(C)c3O)CC2)cc1 | 4.67%
26 | COc1cccc(CN(C)CC(O)COC(c2ccccc2)c2ccccc2C)c1 (stereo unspecified) | 16.4%
27 | CCn1cc(-c2cc(C(=O)O)on2)c(C)n1 | -5.04%
28 | O=C(Nc1ccc2c(c1)OCCO2)C(C1CC1)N1CCC(Cc2ccccc2)CC1 (stereo unspecified) | 34.6%
29 | CN(C)CCOc1cccc(Br)c1 | 17.3%
30 | CCOP(=O)(OCC)C(Cc1ccccc1)N=C(c1ccccc1)c1ccccc1 (stereo unspecified) | -5.83%
31 | O=C(CSc1nnc(-c2ccco2)o1)NCC(=O)c1ccccc1 | -3.08%
32 | COc1ccc(C(c2nnnn2C2CCCCC2)N2CCN(c3ccccc3F)CC2)cc1 (stereo unspecified) | -2.28%
33 | Cc1ccc([C@H]2N[C@]3(CCCN(Cc4ccccc4)C3=O)[C@H]3C(=O)N(Cc4ccccc4)C(=O)[C@@H]23)cc1 | -11.4%
34 | COc1cc(/C=C2/SC(=S)N(Cc3ccccc3)C2=O)cc(OC)c1O | 30.7% (active)
35 | COc1cc(C(=S)NC2CCCCC2)ccc1O | 99.6% (active)
36 | CC(=O)c1ccc(NC(=O)CSc2nc3ccccc3c(=O)n2CCCN2CCOCC2)cc1 | 1.86%
37 | COc1ccc(S(=O)(=O)NCCCCOc2ccc(Cl)cc2)cc1 | 32.6% (active)
38 | CCCn1c(C2CCCN2c2nc(-c3ccc(C)cc3)cs2)nc2cc(Cl)c(N3CCCCC3)cc21 (stereo unspecified) | -10.7%
39 | COc1ccc(S(=O)(=O)Nc2cccnc2)c(Cl)c1Cl | 9.26%
40 | COC(=O)c1ccc(CN2CCC(CO)(Cc3ccc(OC)cc3)CC2)cc1 | 53.5% (active)
41 | Clc1cccc(Cl)c1Cn1nnc(-c2cccs2)n1 | -2.1%
42 | O=S1(=O)CC(N2CCN(c3ccccn3)CC2)CN1Cc1ccc(F)cc1 (stereo unspecified) | -1.35%
43 | N#C/C(=C\c1ccc(N2CCOCC2)o1)C(=O)N1CCOCC1 | -4.72%
44 | COc1ccc(OC)c(C(=O)NC2CCCc3c2cnn3-c2cc(C)cc(C)c2)c1 (stereo unspecified) | -5.27%
45 | O=C(CN1CCN(c2ccccc2O)CC1)NC(=O)NCc1ccccc1 | -3.68%
46 | COc1cccc(C(=O)OCC(=O)c2[nH]c(C)c(C(C)=O)c2C)c1 | 8.52%

Row | Compound | inhibition
47 | Cc1nccn1-c1ccc(NC(=O)[C@H]2O[C@@H](n3cnc4c(N)ncnc43)[C@H](O)[C@@H]2O)cc1 | -16.5%
48 | CCOC(=O)[C@H]1[C@H]2COc3ccccc3[C@@H]2N2C(=O)CN(Cc3ccccc3)C(=O)[C@@]12C | 7.51%
49 | CCOC1CS(=O)(=O)CC1OCC (stereo unspecified) | -4.01%
50 | OC(C#CCN1CCOCC1)(c1ccccc1)C1CCCCC1 (stereo unspecified) | 50.9% (active)
51 | Cc1nc2ccc(C(=O)N(C)CC3CCCN(CCc4ccc(Cl)cc4)C3)cc2[nH]1 (stereo unspecified) | 17.1%
52 | O=C(/C=C(O)/C=C/c1ccc(O)cc1)/C=C/c1ccc(O)cc1 | 33.7% (active)
53 | COc1ccc(CC(=O)Nc2nc(-c3ccc(F)c(F)c3)cs2)cc1OC | 37.2% (active)
54 | COc1ccc(-c2[nH][nH]c(=O)c2NC(=O)c2ccc([N+](=O)[O-])cc2)cc1 | -25%
55 | CN(C)C1=NC[C@H](Cc2ccccc2)N1CCc1ccc(F)cc1 | 9.98%
56 | CC/C(=N\NC(=S)NC(C)C)c1ccc(OC(F)F)cc1 | 8.57%
57 | COC(=O)C1=C(C)NC2=C(C(=O)c3ccccc32)C1c1ccc(-c2ccc(C(=O)O)cc2)o1 (stereo unspecified) | 32.9% (active)
58 | Nc1ncnc2c1ncn2[C@@H]1O[C@H](C(=O)N2CCSC2)[C@@H](O)[C@H]1O | -21.6%
59 | CCSc1nsc(NC(=O)Nc2cccc(C(C)=O)c2)n1 | 51.1% (active)
60 | Cc1ccc(CN2CCN(Cc3ccc4ncccc4c3)CC2CCO)cc1 (stereo unspecified) | 5.31%
61 | Cc1cc(N2CCCC2)ccc1NC(=O)COc1ccc(Cl)cc1 | 38.5% (active)
62 | CN(C)Cc1c(C(=O)N/N=C/c2ccccc2OCc2ccc(F)cc2)nnn1-c1nonc1N | -17.7%
63 | O=C(NC1CCCCC1)c1ccc2c(=O)n(CC3CCCO3)c(=O)[nH]c2c1 (stereo unspecified) | -13.8%
64 | CSc1nc(C)nc(C2CC2)c1C#N | -5.81%
65 | CCN(CCCNC(=O)c1ccc2c(c1)NC(=O)CN2C)c1cccc(C)c1 | 8.18%
66 | Nc1ncnc2c1ncn2[C@@H]1O[C@H](C(=O)NCC(F)(F)F)[C@@H](O)[C@H]1O | -26.1%
67 | O=C(c1ccc2c(c1)N(Cc1ccc(F)cc1)C(=O)c1ccccc1S2(=O)=O)N1CCN(c2ccccn2)CC1 | -3.64%
68 | CC(=O)C1=CCC(c2ccccc2)N(S(=O)(=O)c2ccc(C)cc2)C1 (stereo unspecified) | -10.8%
69 | O=C(CSc1nc2ccccc2c(=O)n1CCCO)N1CCc2ccccc21 | -9.53%

Row | Compound | inhibition
70 | COCC(=O)N1CCCC(C(=O)c2ccc(C(F)(F)F)cc2)C1 (stereo unspecified) | -12.9%
71 | COc1ccccc1C(=O)Nc1ccnn1C1CCN(Cc2cnn(C)c2)CC1 | -12.3%
72 | CSc1nc2sc3c(c2c(=O)[nH]1)CCc1ccccc1-3 | -1.53%
73 | O=C(N/N=C/c1ccc(OCC2COCCO2)cc1)c1ccc(Br)cc1 (stereo unspecified) | -0.51%
74 | Cc1cccc(OCC(=O)OCC(=O)Nc2ccc(Cl)cn2)c1 | -3.17%
75 | Cc1ccc2c(NC(=O)C3CC3)cccc2n1 | -22.4%
76 | CN(C)CCOc1ccc(Cl)cc1C(C)(C)C | 66.2% (active)
77 | CC(C)C[C@H]1CN([C@@H](Cc2ccccc2)CN2CCC[C@@H]2CN2C(=O)C(=O)NC[C@@H]2Cc2ccc(O)cc2)C(=O)C(=O)N1CCc1ccccc1 | 6.28%
78 | O=C(Nc1nnc([C@H]2C[C@H](O)[C@@H](CO)O2)s1)c1cccc(Cl)c1 | -7.54%
79 | CCN(CC)CCN(C(=O)c1cc(Cl)sc1Cl)c1nc2cc3c(cc2s1)OCO3 | 83.7% (active)
80 | COc1cc(NC(=O)c2cc(-c3ccc(F)cc3OC(C)C)n[nH]2)cc(OC)c1OC | 8.53%
81 | Cn1nc(C(F)(F)F)c(C(=O)Nc2cccc(C(F)(F)F)c2)c1SCc1ccc(Cl)cc1 | 45.3% (active)
82 | CC1=C(C(=O)N(C(C)C)C(C)C)CC(CC(=O)NCC2CCCCC2)C(=O)N1Cc1ccccc1 (stereo unspecified) | -28.2%
83 | O=C1c2ccccc2C(c2nc3ccccc3[nH]2)N1c1ccccc1 (stereo unspecified) | -32.7%
84 | S=C(Nc1ccccc1)Nc1ccc2ccccc2c1 | -3.01%
85 | CC(C)c1nc2oc3c(N4CCN(C)CC4)ncnc3c2c2c1CCC2 | -4.82%
86 | CCN(CC)CCN(C(=O)c1ccc2c(c1)CCCC2)c1nc2c(OC)cccc2s1 | 14.3%
87 | Nc1nnc(SCC(=O)Nc2ccc3nc(SCC(=O)Nc4ccccc4)sc3c2)s1 | 30.3% (active)
88 | CC(=O)N1c2ccc(S(=O)(=O)N3CCC(C(=O)N4CCN(c5ccccc5)CC4)CC3)cc2CC1C (stereo unspecified) | 10.8%
89 | Cc1nn(CCCC(=O)NCc2ccccc2Cl)c(=O)c2nccn12 | -19.9%
90 | Cc1cccc(NC(=S)N2CCC(c3nc4ccccc4s3)CC2)c1 | 6.88%
91 | COc1cc(C(=O)NCc2cc3cc(Cl)ccc3n2C)cc(OC)c1OC | -19.2%
